Source: PubChem BioAssay (several laboratories)
Only a selection was taken, and hits are over-represented in it overall.
PostGolgi yeast = growth inhibition of a yeast mutant, post-Golgi transport screen | inhibition, % at 10 µM | 0.9% of 98,000 active | AID 739 | post-Golgi transport phenotypic cell assay;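 note: yeast cells grown in 1536-well plates; yeast grown about 18 h at 30C before absorbance read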
S1P2 agonist = S1P2 (human) receptor agonism; O95136; S1P2-expressing cell line, agonist reporter read-out; activation, % at 4.5 µM; 0.46% of 97,000 active; in the data active = activation above about 16%;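 note: 0% = vehicle low control and 100% = maximal reference agonist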
Target sequence (O95136 whole entry, looked up): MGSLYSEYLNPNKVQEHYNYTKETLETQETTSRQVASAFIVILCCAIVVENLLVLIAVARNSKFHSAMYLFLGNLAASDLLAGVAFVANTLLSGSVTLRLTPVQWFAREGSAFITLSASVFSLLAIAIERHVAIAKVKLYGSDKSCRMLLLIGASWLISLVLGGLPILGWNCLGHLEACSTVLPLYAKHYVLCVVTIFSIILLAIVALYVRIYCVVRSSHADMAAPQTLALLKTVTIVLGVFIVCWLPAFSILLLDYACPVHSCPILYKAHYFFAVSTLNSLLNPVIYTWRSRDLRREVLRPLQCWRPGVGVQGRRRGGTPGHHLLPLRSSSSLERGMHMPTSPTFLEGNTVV
S1P2 blocker = blocks the human S1P2 receptor | AID 736 | cell-based S1P2 antagonist assay, inhibition at 5 uM | inhibition, % at 5 µM | 0.21% of 97,000 active | O95136; in the data active = inhibition above about 45%;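 note: CRE beta-lactamase reporter cells expressing human S1P2 stimulated with S1P; 0% = agonist at EC80 alone and 100% = agonist plus reference antagonist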
GALR2 antag = antagonists of human galanin receptor 2 (GALR2); O43603; GALR2-expressing cells, antagonist mode; inhibition, % at 4 µM; 0.39% of 140,000 active; in the data active = inhibition above about 27%;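 note: cells stimulated with galanin 1-16 at roughly its EC80; 0% = agonist challenge control and 100% = basal control without agonist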
PostGolgi ctrl = growth of the yeast control strain, post-Golgi counter-screen; inhibition, % at 10 µM; efflux-deficient yeast background strain, growth absorbance A615, 16 h; 5% of 98,000 active
GALR2 ag = agonists of human galanin receptor 2 (GALR2); 0.48% of 140,000 active; activation, % (no concentration beside the values); GALR2-expressing cells, agonist activation read-out; O43603; in the data active = activation above about 5%, passing the limit was not always enough;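 note: 0% = vehicle buffer wells and 100% = reference agonist at full effect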
The depositor's hits bear a star; . = no result given. Cut-off read from the data, not from the text of the source, unless noted: active = inhibition above about 30%; inactive = the rest.

SMILES	PostGolgi yeast	S1P2 agonist	S1P2 blocker	GALR2 antag	PostGolgi ctrl	GALR2 ag
CCOC(=O)c1c(N)sc2c(O)c(Br)ccc12	12	-8	1	-3	49*	-2
O=C(NCc1ccccn1)C1CCN(S(=O)(=O)N2CCCC2)CC1	-1	.	.	13	39*	-1
COc1ccc(NS(=O)(=O)c2cccc(Cl)c2)cc1S(=O)(=O)N1CCCCC1	.	.	.	1	.	0
CC(=O)Nc1nc(C=C(Cl)Cl)cs1	10	.	.	2	33*	0
COCCNC(=O)c1c(N)n(CCC2=CCCCC2)c2nc3ccccc3nc12	11	26*	-51	-14	17	19*
O=C1CN(c2nc(-c3ccccc3)c3cc(Cl)ccc3n2)c2ccccc2N1	.	.	.	-7	.	0
O=C(COC(=O)CNC(=O)c1ccccc1)Nc1nc(-c2ccccc2)cs1	.	.	.	7	.	0
Cc1cccc(NC(=O)Cn2c(/C=C/c3ccccc3)nc3ccccc32)c1	.	.	.	6	.	-1
Cc1cc(N2CCN(C(=O)c3ccco3)CC2)n2nc(-c3cccc(Cl)c3)cc2n1	7	.	.	-1	52*	0
O=S(=O)(Nc1ccc(N2CCOCC2)cc1)c1ccc2ccccc2c1	4	-5	2	4	48*	-2
CCOC(=O)Nc1cc(=O)c2ccccc2o1	-6	-2	-17	4	43*	-3
Cc1ccc(S(=O)(=O)N(CC(=O)NCCSc2ccccn2)c2ccc(C)c(C)c2)cc1	.	.	.	-10	.	-1
CC1CN(S(=O)(=O)c2cccc(C(=O)Nc3ccc4c(c3)CCC4)c2)CC(C)O1 (configuration not stated)	.	.	.	-6	.	-2
Cc1cc(S(=O)(=O)N2CCN(c3ncccn3)CC2)ccc1-n1cnnn1	8	.	.	17	0	-1
CC12CC(c3ccccc3O1)C(C(=O)NCc1ccccc1)C(=O)N2 (configuration not stated)	35*	-7	12	-4	10	0
CC1CCN(c2ccc(N3C(=O)C4CCCCC4C3=O)cc2[N+](=O)[O-])CC1 (configuration not stated)	.	.	.	24	.	0
CCCN1C2=NCCCN2c2ccccc21	6	-2	5	6	38*	-2
COc1ccc(N2CCN(S(=O)(=O)c3ccc(C(=O)NCc4ccco4)cc3)CC2)cc1	0	2	-2	-4	0	-2
CC(/C=N/NC(=O)c1cc(-c2cccnc2)nc2c1c(C)nn2-c1ccccc1)=C\c1ccccc1	.	.	.	9	.	-2
CC(C)C(=O)c1cn(CC(=O)NCC2CCCO2)c2ccccc12 (configuration not stated)	0	-8	22	-10	7	-1
Cc1cc(N2CCN(c3ccccc3)CC2)n2cc(-c3ccccc3)nc2n1	10	-3	8	-5	10	-1
CCO/C=C/C(O)(CNC(=O)c1ccc(C(C)(C)C)cc1)C(F)(F)F (configuration not stated)	.	.	.	11	.	0
O=c1c2ccccc2[nH]c2ccccc12	.	.	.	8	.	5.6*
CC(=O)Nc1sc2c(c1C(c1ccc(Cl)cc1)N1CCOCC1)CCCC2 (configuration not stated)	29	-5	-3	7	31*	-2
CCCOc1ccc2c3c(c(=O)oc2c1OCCC)CCCC3	-5	-6	-19	2	56*	-3
SMILES	PostGolgi yeast	S1P2 agonist	S1P2 blocker	GALR2 antag	PostGolgi ctrl	GALR2 ag
O=C(Nc1nc(-c2ccccn2)cs1)C1COc2ccccc2O1 (configuration not stated)	31*	.	.	-5	39*	-2
O=C(c1cc(-c2ccc(O)cc2)on1)N1CCc2ccccc2C1	5	-7	12	9	28	-3
Cc1ccccc1NC(=O)c1ccc(-c2ccc(Cl)cc2Cl)o1	-1	-3	-9	-16	54*	-2
CCOC(=O)C(=O)/C(=C\N(C)C)c1onc(-c2c(Cl)cccc2Cl)c1C(=O)OC	11	0	-6	5	3	0
O=S(=O)(Nc1ccc(-n2cccc2)cc1)c1ccccc1	4	-6	5	4	33*	-4
COc1ccc(-c2nnc(N3CCCCC3)c3ccccc23)cc1	2	-7	0	-10	30	-1
N#Cc1nc(COc2ccccc2)oc1N1CCCCC1	5	-2	13	-10	3	-2
O=Cc1ccc2oc3nc4n(c(=O)c3c(=O)c2c1)CCCS4	-5	0	0	-11	-3	-2
